From PubChem BioAssay (NCATS) come the findings set out here.

Experiment [1] addresses Rap guanine nucleotide exchange factor 3 (Homo sapiens) (UniProt O95398). Nature of the experiment: Confirmatory qHTS for antagonist of cAMP-regulated guanine nucleotide exchange factor 3 (EPAC1) (AID 1645880). Also: nearly all actives have a fitted effect of over 55% in size. Also: potency is read from the fitted curve at half-maximal effect. The method, boiled down: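 Released BODIPY-GDP fluoresces less than Rap1-bound BODIPY-GDP; the signal is followed at 480/540 nm at 5-min intervals over 30 min, after 5 min at room temperature. Reactions contain 100 nM EPAC1, 250 nM RAP1B-BODIPY-GDP and 50 uM GDP; results are normalized to ATA and DMSO.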
(In qHTS, concentration-response curves come from the screen itself.)

Experiment [2] has the same target. Nature of the experiment: Confirmatory qHTS for agonist of cAMP-regulated guanine nucleotide exchange factor 3 (EPAC1) (AID 1645881). Also: nearly all actives have a fitted effect of over 75% in size. Also: potency is read from the fitted curve at half-maximal effect.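 As to activation: EPAC1 catalysed release of BODIPY-GDP from Rap1B seen as fluorescence loss; 100% = effect of cAMP agonist control.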
The target of experiment [3] is Rap guanine nucleotide exchange factor 4 (Homo sapiens) (UniProt Q8WZA2). Nature of the experiment: Confirmatory qHTS for agonist of cAMP-regulated guanine nucleotide exchange factor 4 (EPAC2) (AID 1645884).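 Also: nucleotide exchange releases bodipy-GDP from Rap1 and this lowers its fluorescence; nearly all actives have a fitted effect of over 65% in size.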 Also: potency is read from the fitted curve at half-maximal effect. As to activation: % is scaled to controls: 0 for no effect and ±100 for the full control effect.
Rap guanine nucleotide exchange factor 4 (Homo sapiens), sequence (Q8WZA2 whole entry, looked up): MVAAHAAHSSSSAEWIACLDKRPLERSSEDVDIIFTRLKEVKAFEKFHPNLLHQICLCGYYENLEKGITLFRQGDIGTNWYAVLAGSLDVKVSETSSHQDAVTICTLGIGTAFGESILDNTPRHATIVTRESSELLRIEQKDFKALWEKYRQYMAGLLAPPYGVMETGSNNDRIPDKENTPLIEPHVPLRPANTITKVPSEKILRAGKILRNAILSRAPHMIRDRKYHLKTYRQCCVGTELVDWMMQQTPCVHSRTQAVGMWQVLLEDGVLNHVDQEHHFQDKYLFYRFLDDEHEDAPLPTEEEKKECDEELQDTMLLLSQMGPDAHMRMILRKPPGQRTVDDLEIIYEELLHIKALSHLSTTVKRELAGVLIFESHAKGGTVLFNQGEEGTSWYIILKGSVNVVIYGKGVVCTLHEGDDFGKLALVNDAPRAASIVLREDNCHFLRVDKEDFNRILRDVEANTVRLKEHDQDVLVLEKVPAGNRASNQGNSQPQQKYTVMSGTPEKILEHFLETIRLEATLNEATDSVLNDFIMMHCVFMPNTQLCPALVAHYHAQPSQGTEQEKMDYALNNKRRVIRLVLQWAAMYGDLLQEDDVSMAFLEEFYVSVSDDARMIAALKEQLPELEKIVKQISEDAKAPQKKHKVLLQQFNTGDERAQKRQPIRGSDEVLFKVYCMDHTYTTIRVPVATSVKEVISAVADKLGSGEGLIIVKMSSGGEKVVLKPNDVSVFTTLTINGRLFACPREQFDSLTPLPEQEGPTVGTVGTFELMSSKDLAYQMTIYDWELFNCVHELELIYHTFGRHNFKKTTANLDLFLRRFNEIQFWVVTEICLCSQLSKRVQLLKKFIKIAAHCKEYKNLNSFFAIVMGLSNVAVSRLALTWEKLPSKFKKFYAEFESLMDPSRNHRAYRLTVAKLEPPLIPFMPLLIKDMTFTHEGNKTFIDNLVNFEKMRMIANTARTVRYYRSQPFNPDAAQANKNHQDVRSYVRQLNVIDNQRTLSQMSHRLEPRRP
Experiment [4] has the same target. The experiment is described as follows: Confirmatory qHTS for antagonist of cAMP-regulated guanine nucleotide exchange factor 4 (EPAC2) (AID 1645885). Also: nearly all actives have a fitted effect of over 25% in size. Also: potency is read from the fitted curve at half-maximal effect. As to activity change, negative = inhibition: % is scaled to controls: 0 for no effect and ±100 for the full control effect.
In experiment [5] the target is Rap guanine nucleotide exchange factor 3 (Homo sapiens) (UniProt O95398). The experiment is described as follows: Counterscreen qHTS for antagonist of cAMP-regulated guanine nucleotide exchange factor 3 (EPAC1) (AID 1645888). Also: % of control where 0% means no effect. Summed up: (§1)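 Rap1B-BODIPY-GDP 250 nM + GDP 50 uM; cpds 7-pt, final 9.74 nM–152 uM (activator mode) or from 7.32 nM upwards (inhibitor mode); RT; FI 480/540 nm at 5 and 30 min, then ± cAMP, reread.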
Rap guanine nucleotide exchange factor 3 (Homo sapiens), sequence (O95398 whole entry, looked up): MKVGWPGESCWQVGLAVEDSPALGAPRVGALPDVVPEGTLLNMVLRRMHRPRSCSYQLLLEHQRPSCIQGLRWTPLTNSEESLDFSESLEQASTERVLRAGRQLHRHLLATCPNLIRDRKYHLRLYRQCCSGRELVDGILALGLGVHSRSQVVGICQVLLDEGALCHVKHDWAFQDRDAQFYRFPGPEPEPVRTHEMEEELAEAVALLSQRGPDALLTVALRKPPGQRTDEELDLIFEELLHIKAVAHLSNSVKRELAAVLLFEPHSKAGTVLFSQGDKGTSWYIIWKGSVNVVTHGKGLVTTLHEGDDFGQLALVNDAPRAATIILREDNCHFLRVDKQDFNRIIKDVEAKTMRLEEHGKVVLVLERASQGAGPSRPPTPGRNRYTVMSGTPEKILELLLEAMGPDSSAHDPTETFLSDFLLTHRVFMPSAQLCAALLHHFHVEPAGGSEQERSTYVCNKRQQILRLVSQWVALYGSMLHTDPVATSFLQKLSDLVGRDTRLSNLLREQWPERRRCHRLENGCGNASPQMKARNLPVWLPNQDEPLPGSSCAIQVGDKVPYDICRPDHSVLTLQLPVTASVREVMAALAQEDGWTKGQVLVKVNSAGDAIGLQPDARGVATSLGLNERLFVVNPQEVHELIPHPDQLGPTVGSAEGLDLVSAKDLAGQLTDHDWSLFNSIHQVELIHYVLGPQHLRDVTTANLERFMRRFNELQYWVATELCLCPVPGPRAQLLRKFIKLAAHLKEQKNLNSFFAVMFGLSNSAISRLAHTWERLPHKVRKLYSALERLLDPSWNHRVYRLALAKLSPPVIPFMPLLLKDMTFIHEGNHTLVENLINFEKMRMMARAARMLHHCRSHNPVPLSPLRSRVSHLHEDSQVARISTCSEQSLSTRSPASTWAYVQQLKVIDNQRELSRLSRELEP
In general terms: The purpose of a counterscreen is to sort out artefacts and off-target activity.

For experiment [6] the target is unchanged. The experiment is described as follows: Counterscreen qHTS for agonist of cAMP-regulated guanine nucleotide exchange factor 3 (EPAC1) (AID 1645889). Also: nearly all actives have a fitted effect of over 40% in size. Also: potency is read from the fitted curve at half-maximal effect. As to activation: % of control where 0% means no effect. Summed up: as §1

Records with an inconclusive call do not appear. Unmarked numbers belong to inactive results. Calls of active or inactive are those of the source. Calls follow the shape of the dose curve; as a rule, active = well fitted curve in the direction sought with a large enough effect; inconclusive = small, poorly fitted or top-dose-only effect, or another doubt; inactive = no such curve, though single readings can be large; an effect the other way counts as inactive or inconclusive.

Consider `CC(=O)Nc1ccc(CNc2nc3cc(-c4ccsc4)sc3c(=O)n2C)cc1`, for which the Potency result in experiment [1], in experiment [2] and in experiment [4] was “inactive” throughout. For the same compound, the activation was -3.78% [at 17.1 µM, percent relative to cAMP agonist control] in experiment [3] and 36.9% [at 30.8 µM] in experiment [6]. Further, the activity change, negative = inhibition in experiment [5] was 16% [at 30.8 µM].
With `O=C(CCNC(=O)c1ccc(Br)cc1)Nc1ccccc1N1CCOCC1`, the Potency result in experiment [1], in experiment [2], in experiment [3], in experiment [4], in experiment [5] and in experiment [6] was “inactive” throughout.
In the case of `CC1CCCCC1Nc1nc2ccc(Cl)cc2n2cnnc12` (stereo unspecified), the Potency entry in experiment [1], in experiment [2], in experiment [3], in experiment [4], in experiment [5] and in experiment [6] was “inactive” throughout.
With `Cc1ccc(C)c(NC(=O)CN(C)C(=O)c2cccc(S(=O)(=O)N3CCCC3)c2)c1`, the Potency result in experiment [1], in experiment [2], in experiment [3], in experiment [4], in experiment [5] and in experiment [6] was “inactive” in each case.
In the case of `CCOC(=O)c1cc2n(c1N)-c1ccccc1C2=O`, the Potency entry in experiment [1] and in experiment [5] was “inactive” each time. In addition, the Potency was 100 µM (active) in experiment [2], 100 µM (active) in experiment [3], 23.9 µM (active) in experiment [4] and 31.6 µM (active) in experiment [6].
Take `CCc1ccc(OCCCSc2nc(-c3ccc(C(C)(C)C)cc3)nc3cc(=O)[nH]n23)cc1`: the Potency in experiment [1] was 42.6 µM (active). The Potency result in experiment [2], in experiment [3], in experiment [4], in experiment [5] and in experiment [6] was “inactive” throughout.
For `COCCOC(=O)C(C#N)c1nc2ccccc2nc1N1CCN(Cc2ccccc2)CC1` (stereo unspecified), the Potency result in experiment [1], in experiment [2] and in experiment [4] was “inactive” each time. Moreover, the activation in experiment [3] is 10.5% [at 17.1 µM, percent relative to cAMP agonist control]; in experiment [6], 38.2% [at 30.8 µM]. Moreover, the activity change, negative = inhibition in experiment [5] was 4.89% [at 30.8 µM].
In the case of `O=C(COc1ccccc1Br)NCCC1=CCCCC1`, the Potency entry in experiment [1], in experiment [2] and in experiment [4] was “inactive” throughout. Besides, the activation in experiment [3] was 11.2% [at 17.1 µM, percent relative to cAMP agonist control]; in experiment [6], 20.5% [at 30.8 µM]. Moreover, the activity change, negative = inhibition in experiment [5] is -17.9% [at 30.8 µM].
As to `COc1ccc(C(C#N)=Cc2cccc(OC)c2OC)cc1`, the Potency result in experiment [1], in experiment [2], in experiment [3], in experiment [5] and in experiment [6] was “inactive” throughout. Besides, the Potency in experiment [4] was 16.9 µM (active).
`COc1ccc(C(C)=NNc2ccc([N+](=O)[O-])cc2S(=O)(=O)Nc2ccccc2C(=O)O)c(OC)c1`: the Potency in experiment [1] is 37.9 µM (active); in experiment [4] it was 75.7 µM (active). In addition, the Potency entry in experiment [2], in experiment [3], in experiment [5] and in experiment [6] was “inactive” throughout.
Regarding `COc1cc(CCc2ccccc2)c(C(=O)O)c(O)c1CC=C(C)C`, in experiment [1], the Potency is 42.6 µM (active). For the same compound, the Potency result in experiment [2], in experiment [3], in experiment [4], in experiment [5] and in experiment [6] was “inactive” each time.
On to `COC(=O)C1(Cc2ccccc2)NC(c2ccc(F)cc2)C2C(=O)N(C)C(=O)C21` (stereo unspecified), for which the Potency result in experiment [1], in experiment [2] and in experiment [4] was “inactive” in each case. The activation in experiment [3] is 1.04% [at 17.1 µM, percent relative to cAMP agonist control]; in experiment [6], 3.32% [at 30.8 µM]. In addition, the activity change, negative = inhibition in experiment [5] is 4.27% [at 30.8 µM].
As to `COc1ccc(CN2C(=O)c3cccnc3C2Nc2cc(Cl)c(OC)cc2OC)cc1` (stereo unspecified), the Potency in experiment [1] is 75.7 µM (active). Besides, the Potency entry in experiment [2], in experiment [3], in experiment [4], in experiment [5] and in experiment [6] was “inactive” in each case.
As for `Cc1ccc2c(c1)c1c(c(=O)n(-c3cccc(Cl)c3)c(=O)n1C)n2C`, the Potency entry in experiment [1], in experiment [2], in experiment [3], in experiment [4], in experiment [5] and in experiment [6] was “inactive” in each case.
Regarding `CCc1ccc(S(=O)(=O)Nc2cc3c(cc2C)n(C)c(=O)n3C)cc1`, the Potency entry in experiment [1], in experiment [2] and in experiment [4] was “inactive” each time. Besides, the activation in experiment [3] is 6.63% [at 17.1 µM, percent relative to cAMP agonist control]; in experiment [6] it was 18.2% [at 30.8 µM]. In addition, the activity change, negative = inhibition in experiment [5] was -10.1% [at 30.8 µM].
Take `O=c1oc2ccccc2nc1/C=C(O)/C=C\c1ccccc1`: the Potency entry in experiment [1], in experiment [2] and in experiment [4] was “inactive” throughout. Further, the activation is 2.36% [at 17.1 µM, percent relative to cAMP agonist control] in experiment [3] and -0.436% [at 30.8 µM] in experiment [6]. For the same compound, in experiment [5], the activity change, negative = inhibition was -9.13% [at 30.8 µM].
In the case of `O=C(Nc1cc(C(=O)Nc2ccccc2C(=O)O)cc(C(=O)Nc2ccccc2C(=O)O)c1)c1ccccc1`, in experiment [1], the Potency was 2.24 µM (active). Also, the Potency entry in experiment [2] and in experiment [4] was “inactive” throughout. Besides, the activation in experiment [3] is 5.98% [at 17.1 µM, percent relative to cAMP agonist control]; in experiment [6], 19.7% [at 30.8 µM]. In experiment [5], the activity change, negative = inhibition is 11.5% [at 30.8 µM].
With `CCC(=O)C1=C(c2cccc([N+](=O)[O-])c2)N(C(=O)CC)n2c(nnc2-c2ccccc2)S1`, the Potency entry in experiment [1], in experiment [2], in experiment [3], in experiment [4], in experiment [5] and in experiment [6] was “inactive” each time.
As for `CCc1ccc(/C=C2\SC(=S)N(CCC(=O)Nc3cc(C)on3)C2=O)cc1`, the Potency result in experiment [1], in experiment [2], in experiment [3], in experiment [4], in experiment [5] and in experiment [6] was “inactive” in each case.
Consider `COc1cc2ccccc2cc1C(=O)N1CCc2ccccc21`, for which the Potency result in experiment [1], in experiment [2], in experiment [3], in experiment [5] and in experiment [6] was “inactive” each time. The Potency in experiment [4] is 7.57 µM (active).
Consider `CCCCC(=O)Nc1cccc(NC(=O)c2ccccc2Br)c1`, for which the Potency result in experiment [1], in experiment [2], in experiment [3], in experiment [4], in experiment [5] and in experiment [6] was “inactive” throughout.
